IL1B secr inh: qHTS for Inhibitors of Inflammasome Signaling: IL-1-beta AlphaLISA Primary Screen | THP-1 LPS/ATP IL-1B secretion, AlphaLISA, 16 h; stronger effect = lower value | activity change, % at 57.5 µM | 360,000 compounds, 4.7% hits | AID 743279, 2014; in the data active = activity change below about -50%; inconclusive = mostly about -30% to -49%
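Secreted IL-1B measured by AlphaLISA bead assay after 16 h compound exposure of THP-1 cells; compounds (final up to 57.5 uM) added 1 h before LPS (250 ng/mL) and ATP (1.25 mM) stimulation; lower signal means less secretion.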
TDP1 block: qHTS Assay for Inhibitors of Tyrosyl-DNA Phosphodiesterase (TDP1); recombinant TDP1, AlphaScreen DNA substrate cleavage; Tyrosyl-DNA phosphodiesterase 1 (Homo sapiens), Q9NUW8; 350,000 compounds, 0.28% hits; Potency, µM (titrated, usually from 130 µM), without a hit: at the top dose activity change, negative = inhibition, actives largely listed as inhibitors; note: potency is the fitted concentration of half-maximal effect; nearly all actives have a fitted effect of over 40% in size
Target sequence (Q9NUW8 whole entry, looked up): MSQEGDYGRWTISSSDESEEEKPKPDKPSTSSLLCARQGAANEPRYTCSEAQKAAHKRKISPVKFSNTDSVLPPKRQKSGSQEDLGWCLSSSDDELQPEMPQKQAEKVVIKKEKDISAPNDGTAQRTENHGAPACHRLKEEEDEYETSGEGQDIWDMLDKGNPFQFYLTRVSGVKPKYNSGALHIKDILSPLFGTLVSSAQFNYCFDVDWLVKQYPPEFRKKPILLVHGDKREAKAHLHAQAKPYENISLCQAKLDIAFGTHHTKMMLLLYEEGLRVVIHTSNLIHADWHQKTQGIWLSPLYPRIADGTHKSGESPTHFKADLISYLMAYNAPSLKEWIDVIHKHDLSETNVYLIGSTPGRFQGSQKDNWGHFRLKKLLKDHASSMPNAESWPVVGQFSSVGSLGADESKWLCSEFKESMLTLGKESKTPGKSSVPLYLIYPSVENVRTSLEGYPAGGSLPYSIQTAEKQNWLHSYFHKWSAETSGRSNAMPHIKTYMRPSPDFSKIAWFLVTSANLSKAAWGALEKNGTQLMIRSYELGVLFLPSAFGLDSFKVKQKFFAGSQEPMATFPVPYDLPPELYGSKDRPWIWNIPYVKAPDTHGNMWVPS
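Signal: AlphaScreen proximity between streptavidin donor and anti-FITC acceptor beads on intact substrate. Reaction: Tdp1 1 nM, substrate 15 nM final, 5 min RT after 15 min compound preincubation.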
Giardia kill: Small Molecules that selectively kill Giardia lamblia: qHTS. activity change, % at 7.66 µM, hits read low. 340,000 compounds, 0.15% hits. Giardia lamblia trophozoite viability; in the data active = activity change below about -80%; inconclusive = between about -30% and that limit;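 note: parasites exposed to compound for two days anaerobically before the ATP read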
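Anaerobic 48 hrs incubation at 37 deg C of 100 trophozoites/well with test compounds; ATPLite 1-Step luminescence, 15-30 min RT, reports cellular ATP as viability.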
DT40 TDP1 CPT: qHTS for Inhibitors of human tyrosyl-DNA phosphodiesterase 1 (TDP1): qHTS in cells in presence of CPT | chicken DT40 Tdp1-/-;hTDP1 cells + 20 nM CPT, ATP luminescence, 48 h | Potency, µM (top dose mostly 46.2 µM), for the others: at the top dose activity change, negative = growth inhibition, most hits filed as inhibitors | 420,000 compounds, 12% hits | AID 686979, 2013; note: potency is the fitted concentration of half-maximal effect; nearly all actives have a fitted effect of over 55% in size
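Cell growth measured by CellTiter-Glo luminescence after a minimum 48 h, 37 C compound exposure with 20 nM CPT in Tdp1-knockout DT40 cells stably expressing hTDP1, seeded 400/well; qHTS titration format.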
TDP1 cell noCPT: qHTS for Inhibitors of human tyrosyl-DNA phosphodiesterase 1 (TDP1): qHTS in cells in absence of CPT; DT40 Tdp1-/- hTDP1 cells, no CPT, ATP luminescence, 48 h; Potency, µM (titrated, usually from 46.2 µM), inactives show at the top dose activity change, negative = growth inhibition, most hits filed as inhibitors; 420,000 compounds, 15% hits; AID 686978, 2013; note: potency is the fitted concentration of half-maximal effect; nearly all actives have a fitted effect of over 55% in size
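A cellular qHTS used chicken DT40 cells lacking endogenous Tdp1 but carrying stably transfected human TDP1. Compounds were applied without camptothecin, and cell growth kinetics were judged by ATP-dependent luminescence after ≥48 hr.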
ELG1 DNA repair: qHTS screen for small molecules that inhibit ELG1-dependent DNA repair in human embryonic kidney (HEK293T) cells expressing luciferase-tagged ELG1; 330,000 compounds, 2.3% hits; Potency, µM (titrated, usually from 46.1 µM), without a hit: top-dose activity change, negative = inhibition, actives largely listed as inhibitors; HEK293T ELG1-luciferase reporter, luminescence, 16 h; DNA damage induced by 5-fluorouridine; note: potency is the fitted concentration of half-maximal effect; nearly all actives have a fitted effect of over 55% in size
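In this reporter screen, reduction of luminescence relative to DMSO vehicle indicated activity. Compounds and 5-fluorouridine were added together to 2,000 cells per well, incubated for 16 hr at 37 °C, then developed with ONE-Glo.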
* marks the source's active call; other numbers are inactive results; ? = inconclusive; . = no result shown; [ ] = remark or other dose. Only some compounds are listed: those with a hit (about 19% of all), similar ones and a draw of the others. Unless noted, calls come from the whole dose curve; as a rule, active = well fitted curve in the direction sought with a large enough effect; inconclusive = small, poorly fitted or top-dose-only effect, or another doubt; inactive = no such curve, though single readings can be large; an effect the other way counts as inactive or inconclusive. % is set by controls: 0 for no effect and ±100 for the full control effect.

SMILES	IL1B secr inh	TDP1 block	Giardia kill	DT40 TDP1 CPT	TDP1 cell noCPT	ELG1 DNA repair
N=c1n(N)c2ccccc2n1CC(=O)c1ccc(Br)cc1	-94*	.	-22	23µM*	21µM*	?
Cc1ccc(S(=O)(=O)N2CCC(=O)c3ccccc32)cc1	-1	.	.	?	?	.
COc1cccc(CNS(=O)(=O)c2c(C)nc3sccn3c2=O)c1	15	.	-20	-23%	-9%	11%
COc1cc(NC(=O)Cn2c(=O)n(CC(=O)NCCc3ccc(OC)c(OC)c3)c(=O)c3sccc32)cc(OC)c1	.	5%	.	-29%	-26%	.
COc1ccc(N2C(=O)CSC23CCC(C(C)(C)C)CC3)cc1 (centres undefined)	-2	1%	-11	?	18µM*	-4%
COc1cc(NC(=O)c2cccc(C)c2)c(Cl)cc1[N+](=O)[O-]	-5	0%	-6	-18%	-19%	17%
O=C(COc1ccc(Cl)cc1Cl)N1CCCN(C(=O)COc2ccc(Cl)cc2Cl)CC1	-76*	1%	11	?	?	?
O=c1[nH]c(=O)n([C@H]2CCCO2)cc1F	.	.	.	1%	-4%	.
CCCCC(=O)NC(c1ccccc1)c1ccc2cccnc2c1O (centres undefined)	137	.	4	0.58µM*	0.73µM*	?
COc1ccc(-c2cc(-c3nnc(COC(=O)C4CC4)o3)c3ccccc3n2)cc1OC	10	-3%	0	?	9.2µM*	7.3µM*
COc1cc(C)nc(N(Cc2ccccc2)S(=O)(=O)c2ccc(C)cc2)n1	?	.	-9	?	18µM*	-15%
COC(=O)[C@@H]1CCCN1Cc1ccc2c(c1)CN(Cc1ccccc1C)CCO2	.	.	.	9%[9.04 µM]	-2%	.
COc1ccccc1NS(=O)(=O)/C=C/c1ccccc1	7	-4%	-9	?	-19%	0%
COc1ccc(CC(=O)N/N=C(\C)CC(=O)Nc2ccc3c(c2)OCCO3)cc1OC	32	2%[0.0935 µM]	-4	8%	6%	18%
CC(C)c1ccc(CC(=O)N2CCC2(C)C(=O)Nc2ccc3c(c2)OCCO3)cc1 (centres undefined)	-9	.	.	-9%	?	.
O=C(OCc1ccccc1)C1CCCN1C(=O)c1cccs1 (centres undefined)	17	3%	-16	-4%	-3%	13%
Cc1cc(C(=O)CCl)c(C)n1Cc1ccco1	-97*	-6%	24	2.6µM*	2.6µM*	?
COc1ccc(-c2cc(-c3cccs3)nc(OC)c2C#N)cc1OC	-9	-3%	21	?	29µM*	18µM*
CCc1nc2c(OCC(=O)c3ccc(Cl)cc3Cl)cccn2c1N(C)C(=O)c1cccs1	?	.	.	16µM*	18µM*	.
Cn1c(NCCc2ccncc2)nc2cc(-c3ccccc3)sc2c1=O	-23	.	.	26µM*	?	.
C[C@@H]1CN([C@@H](C)CO)S(=O)(=O)c2ccc(Br)cc2O[C@@H]1CN(C)Cc1ccccn1	-8	.	.	?	?	.
CCCCCN(C(=O)CCC(=O)OCCOc1cccc(Cl)c1)c1c(N)n(CCCC)c(=O)[nH]c1=O	-7	6%	-6	?	13µM*	-19%
CN(C)C(CNC(=O)c1cc(S(=O)(=O)N(C)c2ccccc2)ccc1Cl)c1cccs1 (centres undefined)	-2	4%	14	5.8µM*	6.5µM*	-20%
CC(=O)c1c(C)[nH]c(C(=O)NC(C)c2ccccc2)c1C (centres undefined)	40	-2%	-14	?	16µM*	?
CCCOc1ccc2nc(C)c(CCC)c(SC(=N)N)c2c1	8	3%	7	-4%	?	-11%
SMILES	IL1B secr inh	TDP1 block	Giardia kill	DT40 TDP1 CPT	TDP1 cell noCPT	ELG1 DNA repair
COc1ccc(C(=O)N2CCN(C(C)=O)CC2)cc1S(=O)(=O)N1CCOCC1	-13	-2%	-9	25%	-2%	-5%
CCN(CC)C(=O)c1ccc2c(=O)n(Cc3cccc(Br)c3)c(=S)[nH]c2c1	-4	.	43	23µM*	15µM*	?
CCOC(=O)C1=C[C@@H](c2ccccc2)N(S(=O)(=O)c2ccc(C)cc2)[C@H]1c1ccc(OC)cc1	7	.	.	16µM*	?	.
Cc1ccc(-n2[nH]c(C)c(/C=N/Nc3ccc([N+](=O)[O-])cc3[N+](=O)[O-])c2=O)cc1C	-15	10%	-2	?	21µM*	10µM*
Cc1ccc2nc(SCC(=O)NCc3ccc(F)cc3)nc(=O)n2c1	4	.	11	-19%	-2%	22%
CCN(CC(=O)Nc1cc(C)nn1-c1nc(C)cc(C)n1)Cc1ccccc1	-14	6%	-10	?	?	18µM*
CCN(CC)c1ccc(/C=C/C(=O)c2ccc(Br)cc2)cc1	-65*	.	3	16µM*	?	10%
COc1ccc(OCc2cc(C(=O)N3CCCC(CO)C3)no2)c2ccccc12 (centres undefined)	-12	8%	-5	?	15µM*	?
O=C(COc1ccccc1-c1ccccc1)NCc1cccc(Cl)c1	23	-5%	-22	21µM*	?	-20%
CCN(CC)c1ccc(C2Nc3cccc4cccc(c34)N2)cc1	-8	.	-3	?	16µM*	?
COc1ccc(-c2nc(C#N)c(N3CCc4ccccc4C3)o2)cc1OC	-52*	4%	14	29µM*	13µM*	?
Cc1ccc2[nH]c(=O)c(CN(CC3CCCO3)C(=S)NCc3ccco3)cc2c1 (centres undefined)	?	-14%	-12	?	21µM*	-12%
O=C(CCN1CCCCC1)c1ccc2c(c1)OCCO2	-86*	0%	-1	21µM*	16µM*	10%
CCn1cc(S(=O)(=O)N2CCCC2)cn1	9	3%	-5	-3%	4%	?
O=C1NCCC/C1=N\Nc1ccc(Br)cc1	-16	1%	2	-1%	-13%	?
CCN1CCN(c2nc3ccccc3nc2C(C#N)S(=O)(=O)c2ccc(C)c(C)c2)CC1 (centres undefined)	7	8%	-2	-4%	-9%	-17%
CC(=O)Nc1ccc(NC(=O)COC(=O)C2CCCCC2)cc1	25	2%	20	-15%	-18%	?
C[C@H](CO)N1C[C@H](C)[C@H](CN(C)C(=O)Nc2ccc(F)cc2)OCc2cnnn2CCCC1=O	-16	.	.	-12%	0%	.

Source: PubChem (National Center for Advancing Translational Sciences (NCATS))
